In the library only some 2.1% were active in any assay of this set; here they are far more common.
MsrA inhibitor = bovine MsrA enzyme inhibitors, primary screen, biochemical, absorbance, HTS; purified bovine MsrA, absorbance read-out; inhibition, % at 15.5 µM; 0.75% of 360,000 active; AID 651718, 2012; in the data active = inhibition above about 4.5%;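 note: 0% = vehicle wells with enzyme and 100% = reference inhibitor wells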
bovine MsrA act = bovine MsrA enzyme activators, primary screen, biochemical, absorbance, HTS; Methionine sulfoxide reductase A (Bos taurus); purified bovine MsrA, absorbance read-out; activation, % at 10.6 µM; 0.3% of 360,000 active; AID 602163, 2012; in the data active = activation above about 7.5%;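 note: 0% = vehicle and 100% = reference activator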
SMARCA2 act = SMARCA2 (BRM) function activators, primary screen, cell-based, luminescence, high throughput | MG213 cells, MMTV-luciferase reporter, dexamethasone, overnight | activation, % at 9.1 µM | 1% of 370,000 active; in the data active = activation above about 7.8%;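 note: 0% = vehicle wells and 100% = reference activator wells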
ABCB6 inh MLPCN = ABCB6 transporter inhibitors, primary screen, K562-ABCB6 cells, flow cytometry, MLPCN library. AID 602162, 2011. K562-ABCB6 porphyrin accumulation, 1 h; stronger effect = lower value. fluorescence ratio to DMSO, % at 10 µM. ATP-binding cassette sub-family B member 6 (Homo sapiens), Q9NP58. 0.19% of 360,000 active;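 active = fluorescence ratio to DMSO below 75%, the collection mean minus 3 SD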;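 note: signal is porphyrin accumulated inside mitochondria; 100% equals median channel fluorescence of DMSO control wells; lower ratio means ABCB6 inhibition with less porphyrin fluorescence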
Target sequence (Q9NP58 whole entry, looked up): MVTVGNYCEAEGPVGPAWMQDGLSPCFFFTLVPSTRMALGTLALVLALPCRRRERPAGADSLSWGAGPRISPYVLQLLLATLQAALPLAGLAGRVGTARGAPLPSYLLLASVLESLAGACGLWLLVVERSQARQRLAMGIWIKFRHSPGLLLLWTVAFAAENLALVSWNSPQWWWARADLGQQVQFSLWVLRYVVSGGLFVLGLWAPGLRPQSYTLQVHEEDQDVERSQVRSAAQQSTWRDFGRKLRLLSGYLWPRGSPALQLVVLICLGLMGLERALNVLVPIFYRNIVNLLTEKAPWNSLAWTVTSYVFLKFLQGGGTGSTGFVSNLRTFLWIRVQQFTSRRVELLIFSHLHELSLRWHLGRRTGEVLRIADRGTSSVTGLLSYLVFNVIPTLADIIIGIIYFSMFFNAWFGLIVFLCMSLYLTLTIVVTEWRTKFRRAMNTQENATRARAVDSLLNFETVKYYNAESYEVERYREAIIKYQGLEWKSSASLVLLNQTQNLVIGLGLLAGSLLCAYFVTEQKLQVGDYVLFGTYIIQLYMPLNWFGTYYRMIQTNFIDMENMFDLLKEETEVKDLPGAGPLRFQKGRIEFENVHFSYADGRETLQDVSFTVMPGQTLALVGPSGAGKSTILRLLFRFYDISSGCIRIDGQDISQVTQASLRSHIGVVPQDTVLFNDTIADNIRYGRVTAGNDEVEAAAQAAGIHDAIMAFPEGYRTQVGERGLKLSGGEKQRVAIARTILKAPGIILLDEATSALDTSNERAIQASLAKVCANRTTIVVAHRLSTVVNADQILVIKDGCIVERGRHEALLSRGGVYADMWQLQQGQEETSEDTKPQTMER
SMARCA2 act conf = SMARCA2 (BRM) function activators, confirmation, cell-based, luminescence, triplicate. MG213 cells, MMTV-luciferase with dexamethasone, overnight; MG213 cells expressing E1A, Rb sequestered; DMSO wells 0%, reference activator 100%. activation, % at 9.1 µM. shares compounds with SMARCA2 act. 30% of 3,500 active;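 active = activation above its plate's cutoff, the mean activation of tested wells plus 3 SD, cut at about 7.9% in these data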
GAL4-VP16 Luc = GAL4-VP16 luciferase reporter activation, counter-screen for SMARCA2 (BRM) activator project, cell-based, pG5luc, luminescence, high throughput | shares compounds with SMARCA2 act | AID 686939, 2013 | HEK293 GAL4-VP16 pG5luc reporter; scaled: DMSO wells 0%, SAHA wells 100% | activation, % at 9.1 µM | 41% of 3,500 active;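 active = activation above the solvent-only control well mean plus 3 SD, averaged across control plates, cut at about 5.2% in these data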
* marks the source's active call; other numbers are inactive results; / = not tested or not shown.

SMILES | MsrA inhibitor | bovine MsrA act | SMARCA2 act | ABCB6 inh MLPCN | SMARCA2 act conf | GAL4-VP16 Luc
N#C/C(=C/c1ccc(N2CCOCC2)o1)C(=O)Nc1ccccc1 | 1 | -6 | 8.8* | 100 | 7 | 11*
Cc1cc(OCC(=O)N(C)C2CCCCC2)ccc1Cl | 0 | -1 | 10* | 103 | 6 | 17*
Oc1c(CN2CCOCC2)cc(CN2CCOCC2)c(O)c1O | 0 | -5 | -3 | 98 | / | /
Cc1cccc2nc(CSc3nnnn3-c3ccccc3)cn12 | 0 | -9 | -1 | 86 | / | /
O=S1(=O)c2ccc(Br)cc2OC[C@@H](Cc2ccccc2)N1Cc1cn(Cc2ccccc2)nn1 | / | / | -5 | / | / | /
CC[C@@H](CCCCCC#N)CCC(=O)N(c1ccccc1)c1ccccc1 | / | / | -6 | / | / | /
CCNC(=S)NNC(=O)c1ccccc1OC(F)F | -1 | -3 | -4 | 104 | / | /
Cc1ccc(NC(=O)c2ncc(Cl)c(Cl)c2Cl)cc1C | -1 | -2 | 8.2* | 100 | 4 | 9.5*
CSC(=S)NN=C(C)c1cccc(C)n1 | 1 | -2 | 4 | 96 | / | /
O=C(CSc1nnc(-c2cnccn2)n1-c1ccccc1)Nc1ccc2cn[nH]c2c1 | / | / | 8.7* | / | 3 | -1
Cc1ccnc(NS(=O)(=O)c2ccc(NC(=O)/C=C/c3ccccc3)cc2)n1 | 1 | -6 | 0 | 94 | / | /
O=C(C1CCCO1)N1CCN(C2=Nc3ccccc3Sc3ccccc32)CC1 (stereo not drawn) | / | / | -1 | / | / | /
CC(=O)Nc1cccc(NC(=O)C2CC(=O)N(c3ccc(C)cc3)C2)c1 (stereo not drawn) | 0 | -1 | 9.5* | 101 | 3 | 0
Cn1c(SCCc2ccccc2)nnc1-c1ccco1 | / | / | 9.4* | / | 6 | 5
COc1ccc(-c2cn(-c3ccc(C)cc3)c(=O)n2CC(=O)Nc2ccc(OC)cc2OC)cc1 | 0 | 0 | 8.8* | 101 | -4 | 3
CC(C)c1ccc2[nH]c3nc(SCC(=O)N4CCOCC4)nnc3c2c1 | 1 | -3 | 9.7* | 95 | 4 | 5.8*
CCCCCCCCN1C(=O)N2Cc3cc(OC)ccc3C2CS1(=O)=O (stereo not drawn) | / | / | -3 | / | / | /
O=[N+]([O-])c1cc(Cl)ccc1NCCNS(=O)(=O)c1ccccc1 | -1 | -4 | 16* | 92 | -1 | 1
COc1ccc(/C=N/NC(=O)c2c(C)nc3ccccn23)cc1[N+](=O)[O-] | 2 | -3 | 1 | 90 | / | /
Cc1cc(N/N=C/c2ccc(O)cc2O)nc(N2CCOCC2)n1 | 4 | -9 | -3 | 89 | / | /
COc1ccc(N2CC(C(=O)Nc3cccc(C)n3)CC2=O)cc1 (stereo not drawn) | -1 | -4 | 8.0* | 94 | 1 | 2
N#C[C@@H]1N[C@H](CO)[C@@H]1c1ccccc1 | / | / | -2 | / | / | /
CCOCCn1c(CN2CCCCC2)nc2c1c(=O)n(C)c(=O)n2C | 0 | -4 | 8.1* | 85 | 0 | 0
CC(=O)N=C(N)Sc1nc2ccccc2[nH]1 | 0 | 0 | 9.7* | 105 | 6 | 9.2*
COc1ccccc1C1CC(c2cccs2)=NN1C(=O)CCC(=O)O (stereo not drawn) | 2 | -2 | -2 | 102 | / | /
SMILES | MsrA inhibitor | bovine MsrA act | SMARCA2 act | ABCB6 inh MLPCN | SMARCA2 act conf | GAL4-VP16 Luc
N/C(=N\OC(=O)c1ccco1)c1ccccc1 | 1 | 1 | 6 | 99 | / | /
Cc1ccccc1CSc1n[nH]c(NS(=O)(=O)c2ccccc2)n1 | 0 | -1 | 8.0* | 102 | -6 | 0
CN(C)c1ccc(/C=C/C(=O)c2ccccc2)cc1[N+](=O)[O-] | 0 | -4 | 9.3* | 91 | 7 | 1
S=C(NCc1ccc(Cl)cc1)OC1CCC12CCC(c1ccccc1)CC2 (stereo not drawn) | / | / | 0 | / | / | /
CCSc1nc(N2CCOCC2)c2ccccc2n1 | 2 | -4 | 13* | 86 | 3 | 1
O=C(N/N=C/c1ccc(N2CCOCC2)cc1)c1ccccn1 | 2 | -4 | 3 | 100 | / | /
O=c1oc2cc(Cl)ccc2n1CSc1nc2ccccc2s1 | 0 | -4 | 8.8* | 100 | 6 | 11*
CCOC(=O)N1CCN(C(=O)c2ccc3c(=O)n(Cc4ccc(Cl)cc4)c(=S)[nH]c3c2)CC1 | 0 | -1 | 8.2* | 94 | -4 | 1
CCOC(=O)[C@]12CCCCC/C=C\1N(Cc1ccc(OC)cc1)C(=O)[C@H]2CC(=O)N1CCC(c2ccccc2)CC1 | / | / | -2 | / | / | /
Cc1ccc(NC(=O)CCS(=O)(=O)c2ccccc2)c(C)c1 | / | / | -5 | / | / | /
C[C@@H]1CN([C@@H](C)CO)S(=O)(=O)c2ccc(Br)cc2O[C@@H]1CN(C)Cc1ccc2c(c1)OCO2 | 0 | / | -5 | / | / | /
COc1cccc(-c2onc3ccc(C(C)=O)cc23)c1 | 1 | -3 | 8.4* | 116 | 6 | 2
CCn1cc(C(=O)O)c(=O)c2cc(F)c(N3CCN(C(=S)NC(=O)c4ccccc4Cl)CC3)cc21 | 1 | -4 | 9.1* | 95 | 3 | 2
COc1ccc([C@H]2OC(=O)C[C@@H]2C(=O)N2CCN(c3ccccc3F)CC2)cc1OC | / | / | -2 | / | / | /
Cc1ccc2c(c1)-c1c(cnn1CC(=O)NCCc1cccc(F)c1)CO2 | / | / | -6 | / | / | /
CCOC(=O)c1cccc(-c2c(-c3ccccc3)ncc3cc(OC)c(OC)cc23)c1 | 0 | -4 | 12* | 93 | 11* | 5.8*
Cn1c2ccc(F)cc2c2nnc(SCCN3CCOCC3)nc21 | 0 | -2 | 13* | 98 | 3 | 2
CC(C)c1cc(C(C)C)c(S(=O)(=O)N2CCC(c3cn4ccccc4n3)CC2)c(C(C)C)c1 | / | / | -1 | / | / | /
COc1cc2c(cc1OC)-c1cc(NC3CCCCCC3)nc(=O)n1CC2 | 1 | -7 | 8 | 100 | / | /
COc1cc(NC(=O)c2nccnc2N)cc(C(=O)Nc2cccc(C(F)(F)F)c2)c1 | 2 | -4 | -2 | 95 | / | /
N/C(=N\OC(=O)c1ccc(Cl)cc1Cl)c1ccncc1 | 1 | -7 | 12* | 95 | 11* | 20*
COc1cccc(NC(=O)COc2ccc(Br)c(C)c2)c1 | -1 | -1 | 9.9* | 92 | 7 | 4
CC1=C(C(=O)Nc2ccccn2)C(c2ccc(N(C)C)cc2)n2ncnc2N1 (stereo not drawn) | 1 | -4 | 8.1* | 100 | 1 | -1
